GAA850 FXN act: activators of GAA850 frataxin (FXN) promoter; HEK293 lucGAA850 FXN promoter luciferase reporter, 24 h; percent of 10 µM SAHA response; activation, % at 6 µM; actives 0.56% (n = 360,000); AID 540364;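 active = activation above the average of all compounds screened plus 3 SD, cutoff fixed separately per campaign, cut at about 7.5% in these data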;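 note: 0% = DMSO wells and 100% = 10 µM SAHA wells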
GalR3 antag: antagonists of human GalR3. actives 0.44% (n = 360,000). HEK293 GalR3-CNG cAMP membrane potential fluorescence; galR3 body fused to GalR1 C-terminus. O60755. inhibition, % at 3 µM;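 active = inhibition above the screen-wide average plus 3 SD, cut at about 13% in these data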;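 note: forskolin and galanin both at EC90 stimulate the cells; cAMP rise reported by CNG channel membrane potential dye signal; 0% = forskolin plus galanin with DMSO and 100% = forskolin alone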
Target sequence (O60755 1-299 limits assumed): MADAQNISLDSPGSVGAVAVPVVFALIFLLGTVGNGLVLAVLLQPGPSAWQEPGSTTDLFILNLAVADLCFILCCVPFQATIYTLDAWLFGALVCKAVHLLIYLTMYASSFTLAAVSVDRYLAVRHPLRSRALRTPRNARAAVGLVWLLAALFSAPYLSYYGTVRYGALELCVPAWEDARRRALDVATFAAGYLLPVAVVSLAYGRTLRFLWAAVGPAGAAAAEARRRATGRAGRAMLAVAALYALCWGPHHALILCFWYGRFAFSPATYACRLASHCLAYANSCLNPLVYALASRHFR
SMARCA2 activ: SMARCA2 function activation, primary screen; MG213 cells, MMTV-luciferase reporter, dexamethasone, overnight; activation, % at 9.1 µM; actives 1% (n = 370,000); AID 652017; in the data active = activation above about 7.8%;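 note: 0% = vehicle wells and 100% = reference activator wells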
Hsp70 activator: transcriptional activators of Hsp70. HeLa Hsp70 promoter luciferase reporter, luminescence; scaled: vehicle 0, proteasome-inhibitor control 100%. activation, % at 10 µM. actives 0.04% (n = 200,000). AID 1203;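 active = activation above the mean across all tested compounds plus 3 SD, cutoff set per campaign, cut at about 5.5% in these data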;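 note: 100% = MG132 at 30 µM as the positive control and 0% = DMSO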
HIF act: HIF pathway transcriptional activation; U2OS HRE-luciferase reporter, luminescence; normalized: DMSO 0%, desferrioxamine 100%; activation, % at 7.5 µM (by protocol); actives 0.32% (n = 300,000);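 active = mean activation of at least 10% of the iron chelator positive control signal, with at least half of replicates also reaching 10%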
SMARCA2 act conf: SMARCA2 activation, confirmation screen; shares compounds with SMARCA2 activ; MG213 cells, MMTV-luciferase with dexamethasone, luminescence, overnight; MG213 cells expressing E1A, Rb sequestered; DMSO wells 0%, reference activator 100%; activation, % at 9.1 µM; actives 30% (n = 3,500); AID 652260;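 active = activation above its plate's cutoff, the mean activation of tested wells plus 3 SD, cut at about 7.9% in these data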
GAL4-VP16 Luc: activates GAL4-VP16 luciferase, flagging SMARCA2 activator hits; AID 686939; shares compounds with SMARCA2 activ; HEK293 GAL4-VP16 pG5luc reporter, luciferase luminescence; scaled: DMSO wells 0%, SAHA wells 100%; actives 41% (n = 3,500); activation, % at 9.1 µM;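 active = activation above the solvent-only control well mean plus 3 SD, averaged across control plates, cut at about 5.2% in these data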
Numbers without * were called inactive. Rows were chosen to be rich in hits. Some 2.2% of all compounds tested hit in one or more screens of this group.

For Cc1ccc(-n2sc3ccccc3c2=O)cc1 the results were GAA850 FXN act -4, GalR3 antag -5, SMARCA2 activ 8.0*, Hsp70 activator 0, HIF act 0, SMARCA2 act conf 11* and GAL4-VP16 Luc 2.
`COc1ccccc1/C=C/C(=O)Nc1cccnc1Cl` gave GAA850 FXN act 4, GalR3 antag -9, SMARCA2 activ 6 and HIF act -12.
Screening O=C(C1CCN(c2cncnc2)CC1)N1CCCC1 returned SMARCA2 activ -3.
CC1CCN(c2nc3ccc(C(=O)NCCCN4CCCCC4C)cc3s2)CC1 (stereo not given) was read as GAA850 FXN act 3, GalR3 antag 2, SMARCA2 activ 8.1*, HIF act 3, SMARCA2 act conf 15* and GAL4-VP16 Luc 15*.
`COc1ccc(C(=O)NC(=S)NCC2CCCO2)cc1` (stereo not given) gave GAA850 FXN act 1, GalR3 antag -11, SMARCA2 activ 11*, Hsp70 activator 1, HIF act 2, SMARCA2 act conf 2 and GAL4-VP16 Luc 4.
`COc1ccccc1C(=O)NC1CCCCN(Cc2cccc(C(F)(F)F)c2)C1=O` (stereo not given) gave SMARCA2 activ -1.
For N#CCS(=O)(=O)c1cccc[n+]1[O-] the results were GalR3 antag -6, SMARCA2 activ 8.8*, SMARCA2 act conf -4 and GAL4-VP16 Luc 1.
`COc1ccc(C(=O)N/N=C/c2ccc(N3CCOCC3)s2)cc1OC` gave GAA850 FXN act 1, GalR3 antag -5, SMARCA2 activ 8.4*, SMARCA2 act conf -2 and GAL4-VP16 Luc -1.
`COc1ccc(Cl)cc1C(=O)NNC(=O)c1cccs1` gave GAA850 FXN act 4, GalR3 antag -5, SMARCA2 activ 12*, SMARCA2 act conf 2 and GAL4-VP16 Luc 5.
For COc1ccc(NC(=S)NNC(=O)c2cccs2)cc1 the results were GAA850 FXN act 5, GalR3 antag 4, SMARCA2 activ 8.8*, Hsp70 activator 0, HIF act 0, SMARCA2 act conf 0 and GAL4-VP16 Luc 4.
For O=S(=O)(CC1NCc2cc(F)ccc21)NCc1ccccc1 (stereo not given) the results were SMARCA2 activ -2.
Screening COc1ccc(C(=O)NC(=S)NNC(=O)c2cnccn2)cc1 returned GAA850 FXN act -1, GalR3 antag -3, SMARCA2 activ 33*, Hsp70 activator 0, HIF act 2, SMARCA2 act conf -3 and GAL4-VP16 Luc 1.
`O=C(Cn1sc2ccccc2c1=O)Nc1ccccc1` gave GAA850 FXN act -5, GalR3 antag -4, SMARCA2 activ 12*, SMARCA2 act conf 6 and GAL4-VP16 Luc 0.
For O=C(NCCc1ccc(F)cc1)c1cc2ccccn2n1 the results were SMARCA2 activ 16*, SMARCA2 act conf 4 and GAL4-VP16 Luc 7.3*.
COc1ccc(OC)c(-c2nnc3n2N=C(c2ccc(OC)c(OC4CCCC4)c2)CS3)c1 was read as GAA850 FXN act -3, GalR3 antag 1 and SMARCA2 activ 1.
For COc1ccc(C(=O)OCC(=O)c2ccc3c(c2)NC(=O)CO3)cc1OC the results were GAA850 FXN act 1, GalR3 antag -4, SMARCA2 activ 8.6*, SMARCA2 act conf -2 and GAL4-VP16 Luc 1.
Screening Nc1ccccc1-c1nnc(-c2ccc(-c3ccccc3)cc2)o1 returned GAA850 FXN act 6, GalR3 antag -8, SMARCA2 activ 9.2*, Hsp70 activator 0, HIF act 3, SMARCA2 act conf 14* and GAL4-VP16 Luc 11*.
COc1cc(NC(=O)C2CCN(S(=O)(=O)c3ccc4c(c3)CC(C)N4C(C)=O)CC2)cc(OC)c1OC (stereo not given) was read as GAA850 FXN act 1, GalR3 antag -3, SMARCA2 activ 0 and HIF act 0.
`Fc1ccc(-c2cnn3c(-c4cccs4)ccnc23)cc1` gave GAA850 FXN act 7, GalR3 antag -2, SMARCA2 activ 2, Hsp70 activator 0 and HIF act 0.
CCN(CC)C(=O)Oc1ccc2c(=O)c(-c3ccccc3)coc2c1 was read as GAA850 FXN act 1, GalR3 antag -6, SMARCA2 activ 13*, Hsp70 activator 0, HIF act 2, SMARCA2 act conf 8 and GAL4-VP16 Luc 11*.
Screening O=C(COC(=O)c1ccccc1Br)NCCC1=CCCCC1 returned GAA850 FXN act 3, GalR3 antag 1, SMARCA2 activ 7, Hsp70 activator 0 and HIF act 2.
`COc1cc2c[n+](C)c3c4ccccc4ccc3c2cc1OC` gave GAA850 FXN act 7, GalR3 antag 1, SMARCA2 activ 11*, SMARCA2 act conf 42* and GAL4-VP16 Luc 1.
Screening CCCC(=O)N1CCC(NS(=O)(=O)c2ccc3c(c2)CCN3C(C)=O)CC1 returned SMARCA2 activ -6.
`O=C(Nc1cc(Br)ccc1O)c1cc(-c2cccs2)on1` gave GAA850 FXN act 4, GalR3 antag -11, SMARCA2 activ 9.8*, HIF act 3, SMARCA2 act conf 8 and GAL4-VP16 Luc 4.
O=C(c1cccc(Br)c1)N1CCN(C(=O)c2cccc(Br)c2)CC1 was read as GAA850 FXN act 0, GalR3 antag 0, SMARCA2 activ 8.8*, Hsp70 activator 0, HIF act -1, SMARCA2 act conf 1 and GAL4-VP16 Luc -1.
Cc1ccc(S(=O)(=O)NCC2CCN(C(=O)C(=O)c3cccs3)CC2)cc1 was read as GalR3 antag -5 and SMARCA2 activ 5.
`COc1ccc(-n2c(COc3ccccc3)nnc2SCC(=O)Nc2ccc(OCc3ccccc3)cc2)cc1` gave SMARCA2 activ 6.

Screening data deposited in PubChem by several laboratories.
